Bioassay records deposited in PubChem by National Center for Advancing Translational Sciences (NCATS).
Pf growth 48h = inhibits P. falciparum growth in the first generation, 48 h. P. falciparum luciferase growth in erythrocytes, 48 h. AID 504832. Potency, µM (doses to about 28.7 µM), hits mostly inhibitors. actives 5.9% (n = 310,000)
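Luciferase-expressing P. falciparum in infected erythrocytes (2% hematocrit, 0.1% parasitemia final) in RPMI 1640/0.5% Albumax were exposed to compound for 48 hours at 37 C, 5% CO2; growth read as luminescence.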
HCMV inh = inhibitors of human cytomegalovirus. HFF cells, HCMV-luciferase reporter, 72 h; stronger effect = lower value. actives 4.5% (n = 410,000). activity change, negative = inhibition, % at 57.5 µM; in the data active = activity change below about -60%; inconclusive = no clear call, values can overlap the other calls; inactive = above about -39%
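Two compound doses tested in HFFs infected with HCMV-luciferase, MOI 1 PFU/cell, 72 h at 37C. Lysate luminescence read with OneGlo; data normalized against buffer-only and 10uM Salinomycin inhibitor controls.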
HCV inhibitor = blocks hepatitis C virus. actives 3.4% (n = 340,000). AID 651820. Potency, µM (titrated, usually from 41.8 µM), most hits filed as inhibitors. Huh7.5.1 HCVcc-Cre infection, luciferase reporter, 44 h
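Cells (1,000/well) were plated 4 h before compound, then infected with HCVcc-Cre virus (~0.5 moi). After 44 h further culture, infection was read as luciferase luminescence following a 15 min substrate incubation at room temperature.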
Pf growth 96h = P. falciparum growth inhibition at 96 hour, primary screen for plastid delayed-death inhibitors | actives 6.9% (n = 320,000) | P. falciparum luciferase reporter growth, 96 h | AID 504834 | Potency, µM (series often up to 28.7 µM), most hits filed as inhibitors
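Readout is luminescence from an integrated firefly luciferase in P. falciparum. Red cells, 2% hematocrit and 0.05% parasitemia final, were cultured with compound through two parasite generations (96 hours) at 37 C, 5% CO2.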
Of the large screens only hits and unclear results are named; the others gave an inactive call. An excerpt weighted towards active compounds, which were near 13% of everything screened. Unless noted, calls come from the whole dose curve; as a rule, active = well fitted inhibition curve with a large enough effect; inconclusive = small, poorly fitted or top-dose-only effect, or another doubt; inactive = no such curve, though single readings can be large or run the other way.

Cc1ccc(NC(=O)c2cc(S(=O)(=O)N3CCCCC3)c[nH]2)cc1N(C)C	none (no result: Pf growth 48h, HCV inhibitor, Pf growth 96h)
Cc1nc2nc(SCc3c(F)cccc3Cl)nn2c(C)c1Cc1ccccc1	none (no result: Pf growth 48h, HCV inhibitor, Pf growth 96h)
CC1(C)CC2CC(C)(CN2/C=N/c2sc3c(c2C#N)CC(C)(C)NC3(C)C)C1 (stereo unspecified)	Pf growth 48h inconclusive, HCMV inh -88, HCV inhibitor inconclusive, Pf growth 96h inconclusive
CN1CCN(c2nc(Nc3cccc(C(F)(F)F)c3)nc(N3CCOCC3)n2)CC1	Pf growth 48h 2.1µM, HCV inhibitor inconclusive
COc1ccccc1OC(C)C(=O)Nc1cccc(-c2nc3ccccc3o2)c1 (stereo unspecified)	none (no result: Pf growth 48h, HCV inhibitor, Pf growth 96h)
CCOC(=O)C1CCN(c2nc3ccccc3nc2C(C#N)C(=O)OC(C)COC)CC1 (stereo unspecified)	Pf growth 48h 8.28µM, HCV inhibitor inconclusive, Pf growth 96h inconclusive
Cc1ccn2c(-c3csc(NCc4ccco4)n3)c(C)nc2c1	Pf growth 48h 12µM, HCMV inh -68, HCV inhibitor inconclusive
CCOC(=O)c1ccc(NC(=O)COc2ccccc2CNC2CCCC2)cc1	Pf growth 48h 4.65µM
Cc1nn2c(=O)cc(COC(=O)Cc3ccccc3)nc2s1	none (no result: Pf growth 48h, HCV inhibitor, Pf growth 96h)
c1ccc(N/N=C(\Cc2ncc[nH]2)c2ccccc2)cc1	Pf growth 48h inconclusive, Pf growth 96h 9.28µM
OC(COc1ccccc1)CN1CCCC1 (stereo unspecified)	none
O=S(=O)(Nc1nc(-c2ccccc2)cs1)c1cccc(C(F)(F)F)c1	none
CC(=NNc1nc2ccccc2s1)c1ncccn1	HCMV inh -97.3, HCV inhibitor inconclusive (no result: Pf growth 48h, Pf growth 96h)
COc1ccc(N(CC(=O)Nc2ccccc2C(=O)N2CCOCC2)S(=O)(=O)c2ccc(F)cc2)cc1	Pf growth 96h 10.4µM
NC(=O)c1ccc[n+](CC(=O)c2ccc(Br)cc2)c1	none
Nc1ccc(C2(c3ccc(N)cc3)C(=O)Nc3ccccc32)cc1	HCMV inh -62
c1ccc2c(Cn3ccnc3)c[nH]c2c1	Pf growth 96h inconclusive
Cc1ccc([N+](=O)[O-])cc1S(=O)(=O)NCCc1c(C)[nH]c2ccccc12	Pf growth 96h inconclusive
O=C(CCN1C(=O)/C(=C/c2ccccc2)SC1=S)N[C@@H](CO)Cc1ccccc1	HCMV inh inconclusive, HCV inhibitor inconclusive, Pf growth 96h 13.1µM
COc1ccccc1N1CCN(C(=O)Cc2c(C(=O)O)c(C)cn2C)CC1	none (no result: Pf growth 48h, HCV inhibitor, Pf growth 96h)
Cc1nnsc1S(=O)c1ccc(Br)cc1 (stereo unspecified)	Pf growth 48h inconclusive, HCMV inh -63, Pf growth 96h inconclusive
COc1ccc(OCc2nc3c4c(ncn3n2)-c2ccccc2CC42CCCC2)cc1	Pf growth 48h inconclusive, HCMV inh inconclusive, HCV inhibitor inconclusive, Pf growth 96h 13µM
CCCCCCSc1nnc(-c2cnn(-c3ccccc3)c2-n2cccc2)n1C	HCV inhibitor inconclusive (no result: Pf growth 96h)
Nc1nonc1-n1nnc(C(=O)N/N=C/c2ccc(OCc3ccc(F)cc3)cc2)c1COc1ccccc1	HCMV inh -73.1, HCV inhibitor inconclusive
O=C(c1ccc([N+](=O)[O-])o1)N1CCCCCC1	none (no result: Pf growth 48h, Pf growth 96h)
O=C(CNS(=O)(=O)c1ccccc1)OCC(=O)c1c[nH]c2ccccc12	Pf growth 48h 8.28µM, Pf growth 96h 4.15µM
COc1ccc(CNC(=O)c2cccn2-c2nnc(N3CCCC3)s2)c(OC)c1	none (no result: Pf growth 48h, HCV inhibitor, Pf growth 96h)
O=C(c1ccc2c(c1)N(Cc1ccc(F)cc1)CCS2)N1CCN(c2ccccc2)CC1	none (no result: Pf growth 48h, HCV inhibitor, Pf growth 96h)
Cc1ccn2c(=O)nc(SCC(=O)Nc3cc(C)on3)nc2c1	none
Cc1cc(NC(=O)c2cc(-c3cccc(Cl)c3)on2)nn1Cc1ccc(Cl)cc1	HCMV inh -80 (no result: Pf growth 48h, HCV inhibitor, Pf growth 96h)
O=c1oc2cc(O)ccc2cc1-c1nc(-c2ccc(Cl)c(Cl)c2)cs1	none (no result: Pf growth 48h, HCV inhibitor, Pf growth 96h)
CCOc1ccc(C(=O)/C=C/c2cn(CC(O)CN3CCc4ccccc43)c3ccccc23)cc1 (stereo unspecified)	none (no result: Pf growth 48h, HCV inhibitor, Pf growth 96h)
Cc1ccc(NC(=O)COC(=O)Cc2cccs2)cc1S(=O)(=O)N1CCOCC1	none
S=c1[nH]nc(Cc2ccccc2)n1Cc1ccco1	HCMV inh -109 (no result: Pf growth 96h)
O=C(Nc1ccccc1Cl)N(Cc1nc2ccccc2c(=O)[nH]1)Cc1cccs1	Pf growth 48h inconclusive, HCMV inh inconclusive, Pf growth 96h inconclusive
CN(C)C(=O)Oc1ccc(Cl)c2cccnc12	none
O=C(C1CCCCC1)N1CCN(c2ccnc3cc(Cl)ccc23)CC1	Pf growth 48h 1.9µM, HCMV inh -83, HCV inhibitor inconclusive, Pf growth 96h 3.3µM
CCOC(=O)N1CCN(C(=S)NC(=O)c2ccc(F)c(F)c2)CC1	HCMV inh -89
Oc1sc(C=Nc2ccccc2)c2ccccc12	HCV inhibitor inconclusive, Pf growth 96h inconclusive
CCOc1ccc(CCNC(=O)c2sc3ncccc3c2-n2cccc2)cc1OCC	none (no result: Pf growth 48h, HCV inhibitor, Pf growth 96h)
CCC(CC)COC(=O)C(C#N)c1nc2ccccc2nc1N1CCN(CC)CC1 (stereo unspecified)	Pf growth 48h 10.4µM, HCV inhibitor inconclusive
O=C(O)Cn1cc(C(=S)N2CCOCC2)c2ccccc21	none (no result: Pf growth 96h)
Cc1cc2nc(-c3ccccc3)c(Cc3ccccc3)n2c(C)c1Br	none (no result: Pf growth 48h, HCV inhibitor, Pf growth 96h)
COc1cc(S(=O)(=O)NCCc2c(C)[nH]c3ccccc23)c(C)cc1C	HCMV inh -103 (no result: Pf growth 48h, HCV inhibitor, Pf growth 96h)
C=CCOn1c(C)c(C(C)=O)c2c3nonc3ccc21	HCMV inh -81, HCV inhibitor inconclusive
Cc1cccc(N2CCN(C(=O)CS(=O)(=O)c3cccc4nsnc34)CC2C)c1 (stereo unspecified)	none (no result: Pf growth 48h, HCV inhibitor, Pf growth 96h)
Cc1ccc(C)c(OCC(=O)N(C)CC(=O)Nc2ccc(Cl)c(C(F)(F)F)c2)c1	Pf growth 48h 12µM, Pf growth 96h inconclusive
CCOC(=O)C1(Cc2ccccc2C(F)(F)F)CCN(C2CCC2)CC1	Pf growth 48h inconclusive, Pf growth 96h inconclusive
COc1ccc(-c2cc(=S)ss2)cc1	Pf growth 96h inconclusive (no result: HCV inhibitor)
COc1ccc(NC(=O)c2nn(C)c(=O)c3ccccc23)cc1S(=O)(=O)Nc1ccccc1Cl	HCV inhibitor 13µM
CC(C)(C)C(=O)c1cn(CC(=O)O)c2ccccc12	HCV inhibitor 10µM
